Only some compounds are listed: those with a hit (about 2.9% of all), similar ones and a draw of the others.
ATXN2 expr inh = ATXN2 expression inhibition. HEK-293 ATXN2-luciferase reporter, luminescence, 24 h. Potency, µM (doses to about 57 µM), for inactives: top-dose activity change, negative = inhibition, usual class: inhibitors. 360,000 tested, 0.72% active. AID 1745845; note: % is set by controls: 0 for no effect and ±100 for the full control effect; nearly all actives have a fitted effect of over 55% in size
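ATXN2-luciferase reporter cells (luciferase flanked by upstream and downstream ATXN2 gene portions) were treated 24 h at 37 °C with compounds at up to 57 uM. SteadyGlo luminescence gave expression; GF-AFC fluorescence gave viability.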
Nrf2 ARE act = activates Nrf2 signaling; AREc32 ARE-luciferase reporter (MCF7-derived line), luminescence, 24 h; Potency, µM (doses to about 46.1 µM), for the others: at the highest dose activation, hits mostly activators; 410,000 tested, 0.31% active; note: % of control where 0% means no effect; nearly all actives have a fitted effect of over 65% in size
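AREc32 cells carrying an ARE-driven firefly luciferase reporter were seeded at 1000 cells/well in OPTI-MEM with 5% FBS, then exposed to compound for 24 hr at 37 deg C. Luminescence was read with Steady-Glo after 30 min at RT.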
ATXN viability = cell viability loss in ATXN counter-screen. Potency, µM (doses to about 56.7 µM), usual class: cytotoxic. 400,000 tested, 0.49% active. S2 cells (HEK-293 line with an ATXN2-luciferase reporter) viability, CellTiter-Fluor protease fluorescence, 24 h. AID 651635; note: nearly all actives have a fitted effect of over 40% in size
A549 tox = kills or reduces viability of A549 cells in Nrf2 counter-screen. A549 ARE-Fluc cells, CellTiter-Fluor viability, 18-24 h. Potency, µM (series often up to 46 µM), for inactives: at the highest dose activity change, negative = cytotoxicity, actives largely listed as inhibitors. 390,000 tested, 0.16% active. AID 504648; note: % is set by controls: 0 for no effect and ±100 for the full control effect
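A549 ARE_Fluc cells in 5% FBS OPTI-MEM were exposed to compounds in concentration-response for 18-24 h at 37 deg C. Viability was read by CellTiter-Fluor fluorescence (Ex 405/Em 525) after 30 min, before the luciferase read.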
Nrf2 inh = inhibitors of Nrf2 signaling; A549 ARE-Fluc reporter, luciferase luminescence, 18-24 h; Potency, µM (highest dose often 46 µM), without a hit: at the highest dose activity change, negative = inhibition, actives largely listed as inhibitors; 360,000 tested, 2.1% active; note: % is set by controls: 0 for no effect and ±100 for the full control effect; nearly all actives have a fitted effect of over 60% in size
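Reporter: ARE-Fluc in A549. Exposure: 18-24 h, 37 °C, 5% CO2, 5% FBS OPTI-MEM. Readouts: fluorescent cytotoxicity (CellTiter-Fluor), then luminescent Nrf2 signal after BugLite.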
* = called active by the depositor; i = inactive; ? = inconclusive; / = not tested or not shown; ! = not active in a repeat; [ ] = remark or other dose. Calls come from the whole dose curve; as a rule, active = well fitted curve in the direction sought with a large enough effect; inconclusive = small, poorly fitted or top-dose-only effect, or another doubt; inactive = no such curve, though single readings can be large; an effect the other way counts as inactive or inconclusive. Potency is the fitted concentration of half-maximal effect.

SMILES	ATXN2 expr inh	Nrf2 ARE act	ATXN viability	A549 tox	Nrf2 inh
CC(=O)N1CCc2c(sc3c2c(=O)n(-c2ccccc2Cl)c(=O)n3Cc2cccc(C)c2)C1	?	7.5%	/	-11.5%	/
Cc1ccccc1C(=O)NC(C)c1nnc2n1CCN(Cc1ccc(F)cc1)CC2 (stereo unspecified)	/	/	i	/	/
O=C(CSc1n[nH]c(=O)n1C1CC1)Nc1ccccc1	7.3%	-0.6%	i	2.1%	-3.2%
O=[N+]([O-])c1ccc(O)c(/C=N/Nc2ccc(Cl)nn2)c1	?	-0.6%	?	?	3.66µM*
CCOC(=O)C(=O)c1csc(NC=O)n1	11.6%	/	i	/	/
COc1ccc(/C=N/NC(=O)c2ccco2)cc1Cn1nc(C)c([N+](=O)[O-])c1C	3.1%	4.2%	i	?	16.4µM*
COc1ccccc1N(CC(=O)NCCSCc1ccccc1)S(=O)(=O)c1ccc(C)cc1	?	-0.1%	?	-2.5%	14.6µM*!
O=C(NCC(c1cccnc1)N1CCN(c2ccc(F)cc2)CC1)c1ccccc1 (stereo unspecified)	-0.8%	-0.3%	i	-1.8%	-6.3%
CCC1CCCCN1S(=O)(=O)c1ccc(NC(=O)c2nc(S(C)(=O)=O)ncc2Cl)cc1 (stereo unspecified)	15.8µM*	-2.2%	12.6µM*	?	?
Cc1cc2c(s1)c1cnn(Cc3cccc(F)c3F)c(=O)c1n2C	/	/	/	0.7%	0.0%
CN1CCN(c2ccc(NC(=O)c3ccc4ccccc4c3)cc2)CC1	14.1µM*	-1.3%	i	-3.8%	?
O=C(Cn1cnc2onc(-c3ccc(F)cc3)c2c1=O)Nc1cccc(C(F)(F)F)c1	-4.8%	0.7%	i	-24.9%	23.1µM*
COc1ccccc1-c1c(C)nn2c(N3CCOCC3)cc(C)nc12	-7.7%	-0.5%	i	-1.3%	?
NC(=S)N/N=C/c1ccccc1OC(=O)/C=C/c1ccccc1	1.78µM*	18.2%	?	6.0%	0.1%
COCC1CCCN(Cc2ccc3c(c2)CN(C(=O)c2sc(C)nc2C)CCO3)C1 (stereo unspecified)	/	/	i	/	/
COCC1CCCCN1C(=O)c1cc(COc2ccc3ncccc3c2)on1 (stereo unspecified)	/	0.2%	i	-6.6%	?
CC12CCC(=O)C=C1CCC1C2CCC2(C)C1CC[C@]2(O)C(=O)CO (stereo partly specified)	7.8%	-0.3%	?	-18.1%	?
O=C(CSc1nnc(-c2ccc(Cl)cc2)c(-c2ccc(Cl)cc2)n1)NC1CCCC1	/	4.7%	/	0.5%	/
CC(=O)Nc1ccc(S(=O)(=O)NCCNS(=O)(=O)c2ccc(NC(C)=O)cc2)cc1	2.4%	-0.1%	i	3.6%	1.3%
Cc1cccc(NC(=O)C2CCN(S(=O)(=O)c3ccc4ccccc4c3)CC2)n1	-10.9%	2.9%	i	-13.5%	16.4µM*
O=C(c1cc(C2CC2)nc2ccc(Br)cc12)N1N=C(C(F)F)CC1(O)C(F)F (stereo unspecified)	?	-1.5%	?	?	18.4µM*
Cc1ccc(S(=O)(=O)N2CCN(C(=O)CSC3CCCC3)CC2)c(C)c1	-9.5%	-0.6%	i	-12.0%	25.9µM*
COc1ccccc1-c1c(C)[nH]n2c(=O)c(Cc3ccccc3)c(C)nc12	-28.2%	0.4%	i	-1.0%	-22.0%
CCn1nc(C)cc1-c1nnc(Sc2ncc([N+](=O)[O-])s2)n1C	/	-3.7%	3.55µM*	?	-6.8%
Nc1nc(CSC(=S)N2CCN(c3ccccc3)CC2)nc(Nc2ccc(F)cc2)n1	-22.7%	4.3%	i	-3.5%	20.6µM*
SMILES	ATXN2 expr inh	Nrf2 ARE act	ATXN viability	A549 tox	Nrf2 inh
O=C1C=C(Nc2ccccc2C(=O)O)c2ccccc2C1=O	8.1%	-1.0%	i	?	3.0%
CCOc1ccc(NC(=O)c2ccncc2)cc1	21.3%	-0.2%	i	-3.1%	2.7%
Cc1ccc(C(=O)C2CCN(C(=O)c3ccc(C)cc3)CC2)cc1	?	-0.4%	?	-13.7%	23.1µM*
O=C(Nc1cc(Br)ccc1O)c1cc(-c2ccco2)on1	30.5%	4.47µM*	i	-4.9%	?
Cc1ccc(C(=O)c2c(N)c(-c3nc(-c4ccc5c(c4)OCO5)cs3)c3ccccn23)cc1C	15.2%	-0.2%	i	-0.4%	3.3%
COc1ccc(CCNS(=O)(=O)c2ccc(N3CCCC3=O)cc2)cc1	-12.1%	0.8%	i	-11.2%	25.9µM*
COC(=O)c1ccc(C(=O)NCC2Cc3cccc(-c4ccc(C(=O)OC)cn4)c3O2)cc1 (stereo unspecified)	/	/	i	/	/
Cc1cc(SCC(=O)OC/C(O)=C(\C#N)c2nc3ccccc3[nH]2)c(C)cc1Br	?	12.7%	i	-12.1%	?
O=C(O)CSc1nnc(-c2ccc3c(c2)OCO3)o1	-34.5%	-2.2%	i	-6.4%	-12.4%
COc1cc(/C=C2/C(=O)c3cccc([N+](=O)[O-])c3C2=O)c(Br)cc1O	22.4µM*	7.8%	/	-9.4%	-0.9%
O=C(NCCc1cnc[nH]1)Nc1cccc(C(F)(F)F)c1	/	-0.1%	i	5.7%	3.3%
CC(=O)Nc1cc(-c2cccc(C(=O)NCCO)c2)cn2c(-c3ccc(F)cc3)cnc12	2.6%	5.5%	i	/	/
O=C(O)CSCC(=O)Nc1ccc(C2CCCCC2)cc1	2.24µM*	-2.6%	i	-2.5%	5.17µM*
Cn1nnnc1Sc1ncnc2scc(-c3ccc(C(F)(F)F)cc3)c12	3.98µM*	?	11.2µM*	?	?
CC1CCCN(S(=O)(=O)c2cc3c(cc2Cl)NC(=O)CO3)C1 (stereo unspecified)	-2.1%	-1.0%	i	-0.8%	-15.5%
COc1ccc(-c2ccc(C(=O)NCc3ccc(N4CCN(C)CC4)cc3)c3occc23)c(C)c1	?	0.2%[9.22 µM]	25.1µM*	/	/
COc1cc(OC)cc(C2=Cc3ccc(OC)cc3C(CC(C)=O)N2c2ccc(C#CC3(N)CCCCC3)cc2)c1 (stereo unspecified)	-16.5%	-4.5%	17.8µM*	/	/
CCCCOC(=O)c1ccc(NC(=O)c2ccc3c(c2)CCN3S(C)(=O)=O)cc1	-10.3%	2.0%	i	1.1%	8.0%
